Molecules are shown by their SMILES. Several values for one entry are separate records, joined by “and”; a condition that tells them apart may be missing. Equal values may be shown once. Among all 330,000 compounds or so, about 650 (0.2%) were called active. The sample holds actives, similar compounds and a random draw of the others, so the mix is not that of the screen. Rule as the data show it: active = inhibition above about 50%; inactive = the rest. Where a structure was tested more than once in an assay, its records may differ in their call.

A word on the inhibition: it is the relative decrease from the control value, in per cent.

Chain of Integrin alpha-4 (Homo sapiens) (P13612 whole entry, looked up): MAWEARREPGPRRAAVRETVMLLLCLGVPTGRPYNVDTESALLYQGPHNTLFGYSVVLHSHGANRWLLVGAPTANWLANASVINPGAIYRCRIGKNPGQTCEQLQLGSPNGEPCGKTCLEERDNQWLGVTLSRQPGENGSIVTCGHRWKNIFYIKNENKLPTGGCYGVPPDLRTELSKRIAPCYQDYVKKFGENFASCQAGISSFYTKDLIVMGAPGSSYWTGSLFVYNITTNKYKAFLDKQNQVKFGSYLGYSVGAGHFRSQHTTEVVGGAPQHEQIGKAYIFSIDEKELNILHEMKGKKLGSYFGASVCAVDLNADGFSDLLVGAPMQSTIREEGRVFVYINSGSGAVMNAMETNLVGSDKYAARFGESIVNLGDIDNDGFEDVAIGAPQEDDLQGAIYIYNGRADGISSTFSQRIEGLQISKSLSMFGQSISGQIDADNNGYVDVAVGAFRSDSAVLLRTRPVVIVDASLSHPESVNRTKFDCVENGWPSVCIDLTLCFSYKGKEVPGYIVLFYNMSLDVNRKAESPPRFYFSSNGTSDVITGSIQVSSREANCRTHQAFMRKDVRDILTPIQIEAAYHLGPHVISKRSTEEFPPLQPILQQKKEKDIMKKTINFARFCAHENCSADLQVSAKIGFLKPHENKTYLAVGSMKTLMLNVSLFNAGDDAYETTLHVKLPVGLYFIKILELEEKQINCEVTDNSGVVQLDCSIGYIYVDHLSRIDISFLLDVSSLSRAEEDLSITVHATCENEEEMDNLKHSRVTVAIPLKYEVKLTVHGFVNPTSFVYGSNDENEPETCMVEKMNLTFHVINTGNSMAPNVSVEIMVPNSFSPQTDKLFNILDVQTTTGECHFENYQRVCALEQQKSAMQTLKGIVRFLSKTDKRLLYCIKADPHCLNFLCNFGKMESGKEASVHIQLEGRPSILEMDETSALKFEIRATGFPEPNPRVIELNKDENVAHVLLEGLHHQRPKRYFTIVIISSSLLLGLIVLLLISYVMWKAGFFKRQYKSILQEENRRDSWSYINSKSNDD

The assay addresses Integrin alpha-4 (Homo sapiens) (UniProt P13612). Description: VLA-4 integrin binding inhibitors – MLPCN library, flow cytometry, VLA-4 expressing cells, VLA-4 allosteric modulator project, primary screen (AID 2557). The settings on record: ligand binding flow cytometry, stronger effect = higher value, about 7 µM as worked out from the volumes in the protocol. Background: A flow cytometer gives signals particle by particle.
As for `CC1(C)SC2C(NC(=O)COc3ccccc3)C(=O)N2C1C(=O)O` (configuration not stated), the inhibition was 5.73% (inactive) and 56.2% (active).

With `COc1cccc(C2=CC(=O)C[C@H](c3ccc(F)cc3)C2)c1OC`, the inhibition is 0% (inactive).

For `Cc1cccc(C)c1N1CCN(S(=O)(=O)N2CCCCC2)CC1`, the inhibition is -7.93% (inactive). Consider `Cc1cc(C)cc(C(=O)NCC(=O)OCC(=O)N2CCCCC2)c1`, for which the inhibition is 51.9% (active). With `COCC1CCCN(Cc2nc(-c3ccc4c(c3)OCO4)no2)C1` (configuration not stated), the inhibition is 9.31% (inactive).

`Cc1ccc(SCC(=O)Nc2ncc(C)s2)cc1`: the inhibition is -0.13% (inactive).

With `O=C(COC(=O)c1ccc2ncsc2c1)Nc1ccc(Cl)cc1`, the inhibition was -15.8% (inactive). In the case of `O=C1NC2(CCCCC2)N=C1c1ccccc1`, the inhibition is 7.05% (inactive).

Consider `Cc1ccccc1C(=O)Nc1cccc(-c2nnc(SCC(=O)O)n2C)c1`, for which the inhibition is 5.4% (inactive). Consider `O=C(NCc1nnc(SCC(=O)N2CCC(Cc3ccccc3)CC2)o1)c1ccco1`, for which the inhibition is -6.21% (inactive). Then `Cc1cccc(OCCCC(=O)Nc2ccc(S(=O)(=O)N3CCCC3)cc2)c1`, with 6.35% (inactive). Consider `CCOC(=O)c1sc(NC(=O)CSc2nc(O)c(Cc3ccccc3)c(=O)[nH]2)nc1C`, for which the inhibition is 2.73% (inactive).

As for `COc1ccc(OCC(=O)NNC(=O)C2CCC2)cc1`, the inhibition is 13.2% (inactive).

As to `CCN(CC(=O)Nc1c(F)cccc1F)C(=O)c1ccc(S(=O)(=O)N2CCCCC2)cc1`, the inhibition is -0.6% (inactive).

`OCC[C@H]1C[C@H](O)[C@@H](O)[C@]2(CCc3ccccc3O2)O1`: the inhibition was -21% (inactive). Then `CC1(C)Cc2cccc(OCC(=O)N3CCN(c4ccc([N+](=O)[O-])cc4)CC3)c2O1`, with -21.6% (inactive); and `CCc1c(O)nc(SCC(=O)Nc2ccccc2)n(C(C)CC)c1=O` (configuration not stated), with 9.62% (inactive). Take `O=C(Nc1nc(-c2ccco2)c(-c2ccco2)s1)c1ccco1`: the inhibition was -14.9% (inactive). With `COc1ccccc1/C=C/C(=O)OCC(=O)NC1CCCCCC1`, the inhibition was 9.38% (inactive). Take `O=C(Nc1ccc(Br)cc1)C1CCC(=O)N1Cc1ccccc1Cl` (configuration not stated): the inhibition is 28.5% (inactive). Then `Cc1cnc(NC(=O)C2CCCC2)s1`, with 92.5% (active); and `COc1ccc(C(=O)Oc2ccc(-c3nnco3)cc2)cc1S(=O)(=O)N1CCOCC1`, with -1.94% (inactive).

As for `CCC(C)(C)NC(=O)C(c1cccc(OC)c1OC)N(CC(C)C)C(=O)CCC(=O)Nc1cc(C)on1` (configuration not stated), the inhibition is 1.27% (inactive). Consider `CC(=O)n1cc([C@H]2C=C(C(=O)N3CCOCC3)O[C@@H](OCc3ccc(CO)cc3)C2)c2ccccc21`, for which the inhibition was -20.8% (inactive).

As to `COc1ccccc1NC(=O)c1cc(Cl)nnc1Cl`, the inhibition is 50.6% (active). In the case of `Cc1cc(N2CCCC2=O)cc(C)c1S(N)(=O)=O`, the inhibition was 14.9% (inactive).

Consider `CN1CCN(CC(=O)Nc2cccc([N+](=O)[O-])c2)CC1`, for which the inhibition was -3.14% (inactive). Then `CCC/C(O)=C1\C(=O)CC(C)(C)CC1=Nc1ccccc1OC`, with 15.2% (inactive); and `CC(=O)N1CCc2cc(S(=O)(=O)NC3CCCCC3)ccc21`, with -5.2% (inactive); and `Cn1cnc2c1c(=O)n(Cc1ccccc1C#N)c(=O)n2C`, with 0.49% (inactive). Regarding `O=S(=O)(O)c1nc2ccccc2n1Cc1ccc(Cl)cc1Cl`, the inhibition was 16.4% (inactive). With `Cn1cc(CN2CCC(C(O)CCc3ccccc3)CC2)c(-c2ccccc2F)n1` (configuration not stated), the inhibition is -11.7% (inactive). Regarding `O=C(O)c1ccc(-n2cccc2)cc1O`, the inhibition was 7.46% (inactive). As to `CCN(CC)S(=O)(=O)c1ccc(OC)c(NC(=O)CCc2c(C)noc2C)c1`, the inhibition is 9.08% (inactive). Turning to `CC1=C(C/C=C(\C)CCCC(C)CCCC(C)CCCC(C)C)C(=O)c2ccccc2C1=O` (configuration not stated), the inhibition was -3.08% (inactive). With `CNC1(c2nnnn2-c2c(C)cccc2C)CCOC(C)(C)C1` (configuration not stated), the inhibition is -0.18% (inactive). On to `Cc1ccc2nc(SCc3cn4c(C)cc(C)nc4n3)[nH]c2c1`, for which the inhibition was 9.58% (inactive). With `Cc1nnc(SCC(=O)Nn2cnnc2)s1`, the inhibition is -1.38% (inactive). Then `Cc1cnc(NC(=O)CSc2nnc(C)s2)s1`, with 58.3% (active); and `CN(C(=O)COC(=O)Cn1cnc2c1c(=O)n(C)c(=O)n2C)C1(C#N)CCCCC1`, with 0% (inactive).

In the case of `Cc1cccc(N(CC(O)CN(C)C)S(=O)(=O)c2ccccc2)c1` (configuration not stated), the inhibition is 2.19% (inactive). Then `Cc1[nH]c2ccccc2c1SCC(=O)Nc1nccs1`, with 4.64% (inactive).

Take `O=c1[nH]nc(SCCS(=O)(=O)c2ccc(F)cc2)n1-c1ccccc1C(F)(F)F`: the inhibition is 3.05% (inactive). Then `CS(=O)(=O)n1nc(-c2ccco2)nc1N`, with 15.3% (inactive); and `Cc1ccccc1OC(=O)Cn1c(C(F)(F)F)nc2ccccc21`, with 7.11% (inactive); and `COc1ccccc1N(C(=O)Cn1nnc2ccccc21)C(C(=O)NCc1ccco1)c1ccc(C)o1` (configuration not stated), with 14% (inactive). In the case of `O=C(COC(=O)c1ccco1)NCc1ccc(Cl)cc1`, the inhibition is 5.08% (inactive). Then `CC(C)Cn1cnc2c1c(=O)n(CC(O)c1ccccc1)c(=O)n2CC(C)C` (configuration not stated), with -0.03% (inactive). Then `COC(=O)N/N=C/c1cn(CCCOc2ccc(C)cc2)c2ccccc12`, with 1.98% (inactive); and `COc1ccc(CCNC(=O)CCC(=O)NC2CCCCC2)cc1OC`, with 4.77% (inactive). Turning to `Cc1ccc(C2NC(=S)NC3=C2N2CCC3CC2)cc1` (configuration not stated), the inhibition was 2.28% (inactive).

As for `CCOC(=O)c1sc(C)c2c1NC(C)(c1cccc3ccccc13)NC2=O` (configuration not stated), the inhibition was -0.92% (inactive).

As for `O=C(NCc1ccc2c(c1)OCO2)C12CC3CC(CC(C3)C1)C2`, the inhibition is 0.46% (inactive). In the case of `O=C(CCNC(=O)c1ccccc1Cl)NN=Cc1ccco1`, the inhibition was 4.92% (inactive). On to `Cc1cc(C)nc(SCc2nnc(SCC(=O)OC3CCCCC3)o2)n1`, for which the inhibition is -6.47% (inactive). As to `CC(C)(C)NC(=O)NC(=O)COC(=O)Cn1c(C(F)(F)F)nc2ccccc21`, the inhibition was 60.1% (active). On to `Cc1cc(C)c(C#N)c(SCC(=O)NN2CC(=O)N(c3ccccc3F)CC2=O)n1`, for which the inhibition was 13.8% (inactive). Take `O=C(CN(C(=O)CNC(=O)c1cccs1)c1cccc(F)c1)NC1CCCCC1`: the inhibition is 5.25% (inactive). For `CC(C)(C)C1CCC(C(=O)Nc2cccnc2)CC1` (configuration not stated), the inhibition is 13.3% (inactive).

For `Cc1cc(C(=O)OC(C)C(=O)Nc2cccc(S(=O)(=O)N3CCOCC3)c2)c(C)o1` (configuration not stated), the inhibition is 5.58% (inactive). Regarding `COC(=O)c1cc(NS(=O)(=O)c2ccc3c(c2)c(=O)n(C)c(=O)n3C)cc(C(=O)OC)c1`, the inhibition is -0.04% (inactive).

Consider `Cc1cc(OCCN2CCCC2)cc(C(C)C)c1`, for which the inhibition was -8.43% (inactive). Regarding `C=CC(COCc1ccccc1)N(CC(=O)OC)S(=O)(=O)c1cc(Br)ccc1OC` (configuration not stated), the inhibition was 0.47% (inactive). For the molecule `O=C(c1cccnc1)N1CCN(S(=O)(=O)c2cccs2)CC1`, the inhibition is 0.7% (inactive). In the case of `CC(=NCc1ccc2c(c1)OCO2)C1=C(O)c2ccccc2C1=O`, the inhibition is 3.18% (inactive). Then `Cc1cccc(CN2CCC(n3nccc3NC(=O)c3ccccc3C)CC2)n1`, with -1.23% (inactive); and `COc1cccc(N(C(=O)c2snc(C(N)=O)c2N)C(C(=O)NCC2CCCO2)c2c[nH]c3ccccc23)c1` (configuration not stated), with -8.82% (inactive). With `Cc1cnc(NC(=O)c2ccccn2)s1`, the inhibition is 11.4% (inactive). Then `CCOc1cc(NC(=S)NCCCN(C)C)c(OCC)cc1NC(=O)C1CC1`, with -0.39% (inactive); and `COc1cccc(NC(=O)N2C3CCCC2CC(NC(C)=O)C3)c1` (configuration not stated), with 9.9% (inactive). For the molecule `Cc1cc(C(=O)NNC(=S)NC(C)c2ccccc2)cs1` (configuration not stated), the inhibition is 6.13% (inactive). Consider `Cc1noc(COc2ccccc2OCc2onc(C)c2Cl)c1Cl`, for which the inhibition was -0.81% (inactive).

As for `COC(=O)N/N=C/c1ccc(-c2ccc(Cl)c(Cl)c2)o1`, the inhibition is 12.9% (inactive). `O=C(Cn1c(NCCO)nc2ccccc21)c1ccc(Cl)cc1Cl`: the inhibition was 62.2% (active).

On to `Cc1nn(CC(=O)Nc2ccc(C#N)cc2)c(C)c1[N+](=O)[O-]`, for which the inhibition was 56.9% (active). Turning to `COc1ncnc2c1N=C1CC(C)(C)CC(N)=C1S2`, the inhibition was -11.6% (inactive). For `COc1cc(C(C(=O)NC2CCCC2)N(C(=O)c2ccco2)c2ccccc2C(C)=O)cc(OC)c1OC` (configuration not stated), the inhibition was -1.99% (inactive). For `COc1cccc(N2C(=O)CC(N3CCc4ccccc4C3)C2=O)c1` (configuration not stated), the inhibition is -4.39% (inactive).

On to `O=C(NCCc1c[nH]c2ccccc12)c1cccc(Br)c1`, for which the inhibition was 2.59% (inactive).

On to `Cc1nc(NC(=O)C2CCCCC2)sc1C`, for which the inhibition is 3.52% (inactive). Regarding `CCCCOc1ccc(N(CC(=O)NC(C)C)C(=O)CCC(=O)Nc2ccccn2)cc1`, the inhibition is 23.1% (inactive). Then `CSc1nc(-c2ccco2)nn1C(=O)CCc1ccccc1`, with 54% (active); and `O=C(c1cc2ccccc2o1)N1CCN(S(=O)(=O)c2ccc(Cl)s2)CC1`, with 2.54% (inactive); and `COc1cccc(N2C(=O)CC(N3CCN(S(=O)(=O)c4ccccc4)CC3)C2=O)c1` (configuration not stated), with 12.7% (inactive). In the case of `CC1O[C@@H](OC2C(O)C(C)O[C@H](OC(=O)[C@]34CCC(C)(C)C[C@H]3C3=CCC5[C@@]6(C)CC(O)C(O[C@@H]7OC(CO)C(O)[C@@H](O)[C@@H]7O)[C@@](C)(C(=O)O)C6CC[C@@]5(C)[C@]3(CO)CC4)C2O[C@H]2OC(C)[C@@H](O[C@@H]3OCC(O[C@@H]4OC(CO)C(O)[C@H](O)C4O)[C@@H](O)[C@@H]3O)[C@H](O)C2O)C(O)C(O)C1O` (some centres not stated), the inhibition was -0.38% (inactive). Then `COCCCn1c(-c2cccs2)nc2nc3ccccc3nc21`, with -3.42% (inactive); and `CCOCCCN(C(=O)Cn1nnc(-c2ccc(OC)c(OC)c2)n1)C(CC)C(=O)NC1CCCC1` (configuration not stated), with 4.18% (inactive). With `CCCNS(=O)(=O)c1ccc2c(c1)CCCN2C(C)=O`, the inhibition was 9.08% (inactive). As to `Cc1ccnc(NC(=O)c2ccco2)n1`, the inhibition is 63.2% (active). Take `Nc1nnnn1/N=C/c1cccc(Br)c1`: the inhibition was 0.88% (inactive). With `Cc1cc(C(=O)OCC(=O)Nc2ccccc2Cl)c(C)o1`, the inhibition is -2.15% (inactive). With `O=C(NN1C(=O)C2C3C=CC(C4CC34)C2C1=O)c1ccc(Cl)cc1` (configuration not stated), the inhibition is 0.6% (inactive).
